The record followed here is PubChem BioAssay (NCI).

Compounds without any hit were thinned out: in the full panel of roughly 83,000, 20% have a hit.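 Plates (96-well) were seeded with cells, treated with compound at one concentration, and incubated for 48 hours before percent growth was determined.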 Unmarked numbers belong to inactive results. The source made the active and inactive calls. How the source made its calls: active means growth percent below 10; inactive means the rest.

Common to all, as to assay: NCI-60 one-dose screen, 48 h (100 = growth as untreated, 0 = no growth, -100 = all killed)
What all share (conditions): 10 µM

Experiment [1] has as its system NCI-H23 lung.
For experiment [2], the system named is NCI-H226 lung.
The test system of experiment [3] is NCI-H322M lung.
Experiment [4] has as its system HOP-62 NSCLC.
Experiment [5] deals with NCI-H460 lung.
Experiment [6] relates to HOP-92 NSCLC.
Experiment [7] relates to NCI-H522 lung.
In experiment [8] the test system is A549/ATCC NSCLC.
In experiment [9] the test system is 786-0 renal.
Experiment [10] relates to COLO 205 colon.
The subject of experiment [11] is DU-145 prostate.
The test system of experiment [12] is K-562 leukemia.
In experiment [13] the test system is MALME-3M melanoma.
The subject of experiment [14] is MDA-MB-231 breast.
Experiment [15] concerns SF-268 CNS.
For experiment [16], the system named is SF-295 CNS.
Experiment [17] relates to SF-539 CNS.
For experiment [18], the system named is UACC-257 melanoma.
For experiment [19], the system named is M14 melanoma.

As for `Oc1ccc(/C=C2\CCCc3cc4ccc(O)cc4[o+]c32)c(O)c1`, the growth in experiment [1] was 30%; in experiment [2], 77.6%; in experiment [3] it was 63.3%; in [4], 44.7%; in experiment [5], 19.8%; in experiment [6], 40.9%. Further, the growth in experiment [7] is 4.53% (active); in [8], 83%; in [9], 24.4%; in experiment [10], 50.6%; in experiment [11], 8.58% (active); in experiment [12], 41.5%. In addition, the growth in experiment [13] was 45.1%; in experiment [14] it was -27.4% (active); in experiment [15], 69.6%; in experiment [16], 90.1%; in [17], -15% (active); in experiment [18], 69%. In addition, the growth in [19] is 43.2%.
Consider `CCOC(=O)N/C(=C1/OCCN1C)[P+](c1ccccc1)(c1ccccc1)c1ccccc1`, for which the growth is 85.8% in experiment [1]; 93.1% in experiment [2]; 89.9% in experiment [3]; 97.6% in experiment [4]; 86.7% in [5]; 59.1% in experiment [6]. The growth is 54.2% in experiment [7]; 89% in experiment [8]; 101% in [9]; 41.3% in experiment [10]; 93% in [11]; 41.2% in experiment [12]. Besides, the growth in experiment [13] is 71%; in experiment [14], 59.9%; in experiment [15], 103%; in experiment [16], 88.1%; in [17], 78.1%; in experiment [18] it was 27.8%. In addition, in experiment [19], the growth is 90.9%.
As for `Nc1nc(Nc2ccc(Cl)cc2)n(Cc2cccc(Br)c2)n1`, the growth is -37.9% (active) in experiment [1]; -12.6% (active) in [2]; 11.8% in [3]; -30.4% (active) in experiment [4]; -65.9% (active) in experiment [5]; -49.5% (active) in [6]. Also, the growth was -46.2% (active) in experiment [7]; 8.74% (active) in experiment [8]; -46.8% (active) in experiment [9]; -68.8% (active) in [10]; 12.1% in experiment [11]; 7.99% (active) in experiment [12]. Further, the growth in experiment [13] was -53.2% (active); in experiment [14], -68.7% (active); in experiment [15], -27.4% (active); in experiment [16], -63.2% (active); in [17], -86.6% (active); in experiment [18], -15.6% (active).
Turning to `Nc1nc(Nc2ccc(Cl)cc2)nn1Cc1cccc(Br)c1`, the growth in experiment [1] was 31.7%; in experiment [2], 41.5%; in [3], 44.7%; in [4] it was 52.5%; in experiment [5], 17.9%; in [6], -9.09% (active). Moreover, the growth was 27.6% in experiment [7]; 45% in experiment [8]; 37.4% in [9]; 24.7% in experiment [10]; 53.3% in experiment [11]; 20.5% in experiment [12]. The growth was 50.6% in [13]; 42.6% in experiment [14]; 40.7% in experiment [15]; 44.7% in experiment [16]; 37.8% in experiment [17]; 58.2% in experiment [18]. In addition, the growth in [19] was 35.8%.
As to `OCCNc1oc(-c2ccccc2)nc1[P+](c1ccccc1)(c1ccccc1)c1ccccc1`, the growth in experiment [1] is 8.3% (active); in [2], 1.88% (active); in [3], 55.3%; in experiment [4], 24.2%; in [5], 5.2% (active); in [6] it was -22.6% (active). Also, the growth was 2.33% (active) in experiment [7]; 45.8% in [8]; 21.2% in experiment [9]; -52.8% (active) in [10]; 16.6% in experiment [11]; 11.2% in [12]. The growth in experiment [13] is -26.1% (active); in experiment [14], -5.38% (active); in [15], 5.6% (active); in experiment [16], 20.7%; in experiment [17], 16.7%; in [18] it was -9.09% (active). In addition, the growth in experiment [19] was 11%.
For the compound `COC1=C[C@]23CCC(=O)N2CCc2cc4c(cc2[C@@H]3[C@@H]1OC(=O)CCCC(C)C)OCO4`, the growth is 53.2% in experiment [1]; 23.3% in experiment [2]; 108% in experiment [3]; 70.5% in experiment [4]; 17.4% in experiment [5]; 95.6% in experiment [6]. For the same compound, the growth in experiment [7] was -2.41% (active); in experiment [8] it was 49.9%; in [9] it was 80.5%; in [10] it was 68%; in experiment [11] it was 84.2%; in [12], 17.6%. The growth was 4.86% (active) in experiment [13]; 98.5% in experiment [14]; 133% in experiment [15]; 69.9% in experiment [16]; 11.3% in [17]; 78.9% in experiment [18]. Besides, the growth in experiment [19] was 57.1%.
As to `COc1ccc(CN2[C@@H](C(=O)NCc3ccc(C(=O)NO)cc3)Cc3c([nH]c4ccccc34)[C@@H]2C2CC2)cc1`, the growth in experiment [1] is 21.3%; in [2], 50.8%; in [3], 42%; in [4], 24%; in [5], 13.7%; in [6], -3.87% (active). Moreover, the growth was -17% (active) in experiment [7]; 40.3% in experiment [8]; 28.4% in experiment [9]; -40.3% (active) in [10]; 15.8% in experiment [11]; 6.95% (active) in experiment [12]. For the same compound, the growth in experiment [13] was 12.8%; in experiment [14] it was 5.56% (active); in experiment [15], 20.9%; in [16], 3.12% (active); in experiment [17] it was 15.3%; in experiment [18] it was 36.3%.
For the compound `CN(C)CCNC(=O)OCCCCOc1cc(O)c2c(=O)cc(-c3ccccc3)oc2c1`, the growth is -2.08% (active) in experiment [1]; 12.1% in experiment [2]; -31.2% (active) in experiment [3]; 2.14% (active) in [4]; -33.9% (active) in [5]; -42.6% (active) in [6]. For the same compound, the growth in [7] was -77% (active); in [8], 4.88% (active); in experiment [9], -34.5% (active); in experiment [10] it was -46.4% (active); in experiment [11], -27% (active); in [12], 8.72% (active). Further, the growth was -96.8% (active) in [13]; -77.8% (active) in experiment [14]; -44.9% (active) in experiment [15]; -90.5% (active) in experiment [16]; -100% (active) in experiment [17]; -79.7% (active) in experiment [18]. In addition, the growth in experiment [19] was -75.1% (active).
